Source: PubChem BioAssay
“And” between values parts separate entries of the source, which are not always exact repeats. Identical values can stand only once. For part of these data: Results with a measured potency or affinity are listed apart. The source made the active and inactive calls.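 The calls were made as follows, unless noted: active = z-score of at least 1.8 in each of two replicates, scored against plate mean and spread of sample wells; inactive = the rest.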

Tests used:
[1] = blockers of polyQ-driven CASP3 activation – cell-based (AID 1583); details: polyglutamine-induced caspase-3 activation, cell assay; stronger effect = higher value;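 tested at 10 µM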
[2] = yeast 75Q aggregation reduction – 75Q-TubU reporter (AID 1593); details: Yeast 75Q polyglutamine aggregation reporter
[3] = restoration of touch response, mutant HTT neurons – whole organism, C. elegans mechanosensory neurons, N-terminal huntingtin (AID 1599); details: C. elegans polyQ-huntingtin mechanosensory neurons, stronger effect = higher value
[4] = blockers of cytochrome c efflux from mitochondria – biochemical, purified mitochondria (AID 1603); details: stronger effect = lower value;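 also: mouse liver mitochondria challenged with calcium chloride; signal normalized to the plate average as 100%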
[5] = polyglutamine aggregate formation blockers (AID 1604); details: polyglutamine-induced protein aggregation inhibition assay; stronger effect = higher value; tested at 2.5 µM
[6] = glutamate transport activators, MN-1 cells, MN-1 cell line (AID 1612); details: MN-1 motor neuron cells, stronger effect = higher value;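 also: tested at 1 µM final; 0% = mean of DMSO vehicle wells on each plate; positive means more glutamate uptake than control and negative means less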
[7] = GFP-Q80 aggregate reduction, neuronal-like cells, cell-based, NGF-treated PC12, GFPQ80 (AID 1614); details: PC12 NGF-treated GFP-polyQ80 inclusion reduction;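 also: lower means fewer inclusions and 0 means no inclusions at all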
[8] = 75Q-TubH aggregate inhibition, S. cerevisiae, yeast (AID 1616); details: S. cerevisiae 75Q-TubH polyglutamine aggregation suppression; stronger effect = higher value
[9] = P. berghei load reduction in hepatocytes – cell-based, HepG2, luciferase luminescence, HepG2 viability, primary screen (AID 624349; in the data active = parasite load remaining mostly below about 12%, no sharp cut-off; inactive = mostly above about 10%;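 also: 100% = mean of DMSO negative control wells on the same plate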); details: P. berghei liver stage in HepG2, luciferase luminescence, concentration not given here; parasite load remaining: stronger effect = lower value; viability: measured here: HepG2 viability without parasites
[10] = compounds altering circadian rhythm period length – cell-based, LOPAC library, luminescence reporter (AID 2774; call rule not given here;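 also: values are relative to mean of DMSO wells on each plate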); details: circadian reporter cells, at 7 µM, actives lie on both sides
[11] = galactose survival enhancers in mitochondrial complex I cybrids – cell-based, galactose medium, ATP luminescence, primary screen (AID 1645843); details: complex I mutant cybrid cells, 72 h, stronger effect = higher value;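 also: positive z means more ATP and so rescue of galactose-driven cybrid death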

For C[C@@H]1CC2C3C[C@H](F)C4=CC(=O)C=CC4(C)C3(F)[C@@H](O)CC2(C)C1C(=O)COC(=O)C(C)(C)C (stereo partly specified), the inhibition [1] was 26.8%, the score [2] was 0.1 and the rescue above control [3] was -3.49. The cytochrome c release ratio [4] was 1.09, the inhibition of aggregation [5] was 38% and the glutamate uptake change [6] was 10.9%. The inclusion score [7] was 2 and the aggregation suppression score [8] was 0.899.
NC[C@@H]1O[C@H](OC2[C@@H](O)[C@H](O[C@@H]3[C@H](N)[C@@H](O)C[C@H](N)[C@H]3O[C@H]3O[C@H](CO)[C@@H](O)[C@H](O)[C@H]3N)O[C@@H]2CO)[C@H](N)[C@@H](O)[C@@H]1O (stereo partly specified) gave an inhibition [1] of 25.1%, a score [2] of 0.88 and a rescue above control [3] of -2.53. It also gave a cytochrome c release ratio [4] of 1.33, an inhibition of aggregation [5] of 16.8% and a glutamate uptake change [6] of 21.4%. It also gave an inclusion score [7] of 2 and an aggregation suppression score [8] of 0.564.
For CCC[C@@H]1C[C@@H](C(=O)NC(C(C)Cl)C2O[C@H](SC)[C@H](O)[C@@H](O)[C@H]2O)N(C)C1 (stereo partly specified), the inhibition [1] was 0.38%, the score [2] was 1.1 and the rescue above control [3] was -7.48. The cytochrome c release ratio [4] was 1.11, the inhibition of aggregation [5] was 60.6% and the glutamate uptake change [6] was -13%. The inclusion score [7] was 2 and the aggregation suppression score [8] was 1.42.
For CC(=O)[C@H]1CCC2C3CC=C4C[C@@H](O)CC[C@]4(C)C3CC[C@@]21C (stereo partly specified), the inhibition [1] was 19.7%, the score [2] was 0.01 and the rescue above control [3] was -2.78. It also gave a cytochrome c release ratio [4] of 1.03, an inhibition of aggregation [5] of 66.7% and a glutamate uptake change [6] of -1.9%. For the same compound, the inclusion score [7] was 2, the aggregation suppression score [8] was 0.0851 and the parasite load remaining [9] was 85.1% (inactive). It also gave a viability [9] of 69.9%.
In the case of NC[C@@H]1O[C@H](O[C@H]2[C@@H](O)[C@H](O[C@@H]3[C@@H](O)[C@H](N)C[C@H](N)[C@H]3O[C@@H]3O[C@H](CO)[C@@H](O)C[C@H]3N)O[C@@H]2CO)[C@H](N)[C@@H](O)[C@@H]1O[C@H]1O[C@H](CO)[C@@H](O)[C@H](O)[C@@H]1O, the inhibition [1] is reported as -3.41%, the score [2] is reported as 1.7 and the rescue above control [3] is reported as 7.71. It also gave a cytochrome c release ratio [4] of 0.95, an inhibition of aggregation [5] of 11.6% and a glutamate uptake change [6] of 1.1%. It also gave an inclusion score [7] of 2 and an aggregation suppression score [8] of 1.86.
NCCNC(=O)c1ccc(Cl)cc1 gave an inhibition [1] of -45.7%, a score [2] of 1.23 and a rescue above control [3] of -2.85. It also gave a cytochrome c release ratio [4] of 1.14, an inhibition of aggregation [5] of 66.7% and a glutamate uptake change [6] of 11.9%. The inclusion score [7] was 2, the aggregation suppression score [8] was 1.48 and the period change [10] was 0.02 h (inactive).
Work on CC(CNC(=O)c1ccccc1)C(=O)OCC(=O)[C@@]12OC(C)(C)O[C@@H]1CC1C3CCC4=CC(=O)C=C[C@]4(C)[C@@]3(F)[C@@H](O)C[C@@]12C (stereo partly specified) yielded an inhibition [1] of -1.62%, a score [2] of 1.01 and a rescue above control [3] of 13.9. The cytochrome c release ratio [4] was 0.92, the inhibition of aggregation [5] was 100% and the glutamate uptake change [6] was 4.01%. The inclusion score [7] was 2.5 and the aggregation suppression score [8] was 1.21.
With CCn1cc(CN(C(=O)c2cnc3ccccn3c2=O)C(C)C)cn1 the z-score [11] was 0.18 (inactive).
With Cc1cn(CC(=O)Nc2cnn(C)n2)nc1-c1cccs1 the z-score [11] was 0.735 (inactive).
For Cc1nnc2ccc3nnc(-c4cc(Cl)ccc4OC(C)C)n3n12, the z-score [11] was -0.5 (inactive).
For Cn1cc(-c2cc(C(=O)N3CCc4ccccc4C3)c3cc(F)ccc3n2)cn1, the z-score [11] was 1 (inactive).
For O=C1NCCN(C(=O)c2ccc(Cl)c(F)c2)C1Cc1ccccc1 (stereo unspecified), the z-score [11] was -0.565 (inactive).
Work on CC(=O)CCC1C2=NC(=C\C3=NC(=C(/C)C4=NC(C)(C5[N-]/C(=C\2C)C(C)(CCC(=O)NCC(C)OP(=O)(O)O[C@@H]2[C@@H](CO)OC(n6cnc7cc(C)c(C)cc76)[C@@H]2O)C5CC(N)=O)C(C)(CC(N)=O)C4CCC(N)=O)/C(C)(CC(N)=O)C3CCC(N)=O)/C1(C)C.[CH2-][C@H]1OC(n2cnc3c(N)ncnc32)[C@H](O)[C@@H]1O.[Co+2] (stereo partly specified) yielded an inhibition [1] of 55.6%, a score [2] of 1.56 and a rescue above control [3] of 0.82. It also gave a cytochrome c release ratio [4] of 0.56, an inhibition of aggregation [5] of 44.4% and a glutamate uptake change [6] of 14.2%. It also gave an aggregation suppression score [8] of 1.42.
For Cc1cc(N2CCC(Cn3cc(CN)nn3)CC2)nc(-c2ccccc2O)n1, the z-score [11] was -1.23 (inactive).
For Cc1c(C(F)(F)F)nc(-c2ccc(CN(C)Cc3ccccn3)cc2)[nH]c1=O, the z-score [11] was -0.485 (inactive).
With CCC(=O)N(CC)c1cc(C)ccc1OC1(C(=O)O)CCSCC1 the z-score [11] was -0.47 (inactive).
With NC(=O)NCc1cn(C2CCN(C(=O)C3CCCCCC3)CC2)nn1 the z-score [11] was -0.575 (inactive).
For COc1ccccc1C(=O)N1CCN(C(=O)c2nc3ccccc3c(=O)[nH]2)CC1, the z-score [11] was 0.365 (inactive).
In the case of O=C1CN(c2ncnc3sccc23)CCN1Cc1ccc(F)cc1, the z-score [11] is reported as 0.19 (inactive).
With COc1cc(-c2cccc(C)c2C)nc(N)n1 the z-score [11] was -0.335 (inactive).
With Fc1ccc(C(c2ccccc2)(c2ccccc2F)n2ccnc2)cc1 (stereo unspecified) the inhibition [1] was -9.56% and 14%, the score [2] was 1.45 and 0.36 and the rescue above control [3] was 12 and 6.65. The cytochrome c release ratio [4] was 3.37 and 1.21, the glutamate uptake change [6] was 5.37% and 7.94% and the inclusion score [7] was 2. For the same compound, the aggregation suppression score [8] was 1.35 and 0.117.
With COc1ccccc1N1CCN(C(=O)CCC(C)C)CC1(C)C the z-score [11] was 2.31 (active).
For COc1ccc(CNCC2COCCO2)cc1OC (stereo unspecified), the z-score [11] was 3.29 (active).
In the case of CCN(C(=O)c1cc(-c2cnc(C3CC3)nc2)nc2cc(C)ccc12)C(C)C, the z-score [11] is reported as 1.41 (inactive).
For O=C(c1cn2cccnc2n1)N1CCCC(Cn2cc(C3CCCC3)nn2)C1 (stereo unspecified), the z-score [11] was -0.49 (inactive).
With CC(C)Oc1cccc(C(=O)N2CCC(n3cc(C(C)(C)O)nn3)CC2)c1 the z-score [11] was -0.52 (inactive).
With CCOC(=O)c1cc(C)nc(N2CCCC(c3nc(C(C)C)no3)C2)n1 (stereo unspecified) the z-score [11] was -0.54 (inactive).
In the case of Cc1nc2cc(C(=O)N3CCN(C)C(=O)C3)ccc2s1, the z-score [11] is reported as -0.24 (inactive).
CC(C)[C@@H](C)/C=C/[C@@H](C)C1CC[C@H]2/C(=C/C=C3\C[C@@H](O)CC[C@@H]3C)CCC[C@]12C (stereo partly specified) gave an inhibition [1] of 63.6%, a score [2] of 0.42 and a rescue above control [3] of 5.3. The cytochrome c release ratio [4] was 0.91, the inhibition of aggregation [5] was 83.3% and the glutamate uptake change [6] was -13.9%. For the same compound, the aggregation suppression score [8] was 0.578.
In the case of Cn1ncc2[nH]c(-c3cc(F)ccc3-n3cccn3)nc21, the z-score [11] is reported as -0.56 (inactive).
In the case of CCc1cc(-c2cccc(C)c2C)nc(N(C)C)n1, the z-score [11] is reported as 1.21 (inactive).
With CCC1CN(C(=O)c2cc(-c3cnn(C)c3)nc3c(C)c(C)ccc23)CCO1 (stereo unspecified) the z-score [11] was 3.04 (active).
In the case of Cc1cc(-c2ccccc2C(F)(F)F)nc(N)n1, the z-score [11] is reported as -0.545 (inactive).
In the case of CCn1cc(-c2cc(C(=O)N3CCCCCC3)c3cccc(C)c3n2)cn1, the z-score [11] is reported as 0.305 (inactive).
For CN(CC1Cc2ccccc2O1)C(=O)Nc1nc(-c2ccccc2)ns1 (stereo unspecified), the z-score [11] was 1.98 (inactive).
In the case of COc1cccc(-n2cc(-c3ccnc(N(C)Cc4cccnc4)n3)cn2)c1, the z-score [11] is reported as 0.62 (inactive).
In the case of O=C(Nc1cccnc1)c1csc(Cc2ccccc2)n1, the z-score [11] is reported as -0.815 (inactive).
For Cc1nn(C)cc1-c1ccnc(NC(CC(C)(C)C)c2cccnc2)n1 (stereo unspecified), the z-score [11] was 1.75 (inactive).
In the case of Cc1ccsc1-c1cccc(C(=O)c2nccn2C)c1, the z-score [11] is reported as 0.225 (inactive).
With O=C(Cn1ccc(-c2cccnc2)n1)Nc1ccnn1Cc1cccs1 the z-score [11] was -0.545 (inactive).
For Cc1cc(CN(C)Cc2ccc(-c3nc(C)c(C)c(=O)[nH]3)cc2)ccn1, the z-score [11] was -0.52 (inactive).
In the case of Cc1ccc(Nc2nc(N)nc(-c3ccc(C(=O)N(C)C)cc3)n2)cc1, the z-score [11] is reported as 2.23 (active).
Compound CCC(=O)c1ccc2c(c1)N(CC(C)N(C)C)c1ccccc1S2 (stereo unspecified) has an inhibition [1] of -29.2%, a score [2] of 1.17 and a rescue above control [3] of 1.64. For the same compound, the cytochrome c release ratio [4] was 1.13, the inhibition of aggregation [5] was 69.7% and the glutamate uptake change [6] was -2.12%. The aggregation suppression score [8] was 1.33.
For Cc1cc(NC(=O)Cn2ccc(-c3ccncc3)n2)n(-c2ccccn2)n1, the z-score [11] was 0.42 (inactive).
For CCCCC(CO)NC(C)CCc1ccc(OC)cc1 (stereo unspecified), the z-score [11] was -0.47 (inactive).
In the case of Cc1ccc(-c2ncccc2OC2(C(=O)O)CCCC2)cc1C, the z-score [11] is reported as -0.735 (inactive).
For COCCN(C)Cc1ccc(-c2nc(C)c(C)c(=O)[nH]2)cc1, the z-score [11] was -0.545 (inactive).
In the case of CCCCn1nnnc1NC(=O)NC1CCN(Cc2ccncc2)CC1, the z-score [11] is reported as -0.755 (inactive).
With Cc1ccc2c(C(=O)N3CCCCC3)cc(-c3cnn(C(C)C)c3)nc2c1 the z-score [11] was -0.385 (inactive).
For CCN(Cc1ccncc1)C(=O)c1cc(-c2cnc(C)nc2)nc2c(C)cccc12, the z-score [11] was -0.835 (inactive).
